Compound activity from PubChem.
BRCT inh red: disrupts BRCA1 BRCT binding to phosphoprotein, red fluorophore readout; 75,000 tested, 0.03% active; P38398; Potency, µM (top dose mostly 76.9 µM), for inactives: at the top dose activity change, negative = inhibition, hits mostly inhibitors; AID 892; BRCT-phosphopeptide binding, red fluorescence polarization; note: % is set by controls: 0 for no effect and ±100 for the full control effect
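Fluorescence polarization: 100 nM His-tagged BRCA1 BRCT with 100 nM TAMRA-labelled phospho-BACH1 decapeptide, phosphate buffer pH 7.3 with 150 mM NaCl, DTT, 0.01% Tween 20; 12 min RT. Binding inhibition seen as FP decrease.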
ALOX15 inhib: inhibitors of human 15-lipoxygenase (ALOX15); P16050; purified 15hLO-1, xylenol orange hydroperoxide absorbance; Potency, µM (titrated, usually from 57.1 µM), without a hit: top-dose activity change, negative = inhibition, hits mostly inhibitors; 74,000 tested, 1.4% active; note: potency is the fitted concentration of half-maximal effect; % is set by controls: 0 for no effect and ±100 for the full control effect; nearly all actives have a fitted effect of over 55% in size
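Compounds were preincubated 15 min at room temperature with 40 nM purified human enzyme (25 mM Hepes pH 7.5, 0.01% Triton X-100); 50 uM arachidonic acid reacted 6 min. Fe-xylenol orange detection, 30 min, absorbance ratio 573/405 nm.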
DNA Pol III inh: inhibitors of bacterial DNA polymerase III holoenzyme; reconstituted DNA polymerase III holoenzyme replication, biochemical; Potency, µM (top dose mostly 57.1 µM), inactives show at the highest dose activity change, negative = inhibition; 71,000 tested, 0.25% active; AID 603; note: potency is the fitted concentration of half-maximal effect; % is set by controls: 0 for no effect and ±100 for the full control effect
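Reconstituted *E. coli* holoenzyme (0.35 nM Pol III, 1 nM beta, 154 nM SSB, 2 nM primase) was preincubated with compound for 15 min at RT. Synthesis on 1.4 nM ssM13Gori ran 35 min, then was stopped with PicoGreen/EDTA and read as dsDNA fluorescence.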
TsaE inh: displaces an ADP probe from E. coli YjeE (TsaE); P0AF67; purified YjeE enzyme, qHTS inhibition assay; Potency, µM; 71,000 tested, 0.05% active
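Purified YjeE (10 uM) with BODIPY Texas Red-labeled ADP probe (2 uM); compounds pin-transferred, 15 min at room temperature. Binding inhibition read as decreased fluorescence polarization; ADP titration as control.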
ALOX15B inhib: inhibitors of human 15-lipoxygenase 2 (ALOX15B); O15296; purified 15hLO-2, xylenol orange hydroperoxide absorbance; Potency, µM (series often up to 57.1 µM), for inactives: top-dose activity change, negative = inhibition, usual class: inhibitors; 110,000 tested, 0.56% active; AID 881; note: potency is the fitted concentration of half-maximal effect; % is set by controls: 0 for no effect and ±100 for the full control effect; nearly all actives have a fitted effect of over 60% in size
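Enzyme 50 nM, AA 45 uM, 25 mM Hepes pH 7.5 + 0.01% Triton X-100; cpd preinc 15 min RT, rxn 90 min RT; stop/detect with 200 uM XO + 300 uM Fe(II) in 50 mM H2SO4, 30 min; A573/A405.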
BRCT inh green: blocks human BRCA1 BRCT binding to phosphopeptide, green readout; Potency, µM (titrated, usually from 76.9 µM), for inactives: at the highest dose activity change, negative = inhibition, most hits filed as inhibitors; P38398; BRCA1 BRCT-phosphopeptide binding, green fluorescence polarization; 75,000 tested, 0.05% active;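 note: potency is the fitted concentration of half-maximal effect; plate controls were peptide without protein for full effect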
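Compounds were incubated for 12 min at room temperature with a complex of 100 nM fluorescein-tagged pBACH1 decapeptide and 250 nM His-tagged BRCT protein. Buffer was phosphate pH 7.3 with EDTA, DTT and Tween 20. Disruption of binding lowers the polarization signal.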
An asterisk follows results filed as active; i = inactive; ? = inconclusive; . = no result shown; [ ] = remark or other dose. Only a selection was taken, and hits are over-represented in it overall. Calls come from the whole dose curve; as a rule, active = well fitted curve in the direction sought with a large enough effect; inconclusive = small, poorly fitted or top-dose-only effect, or another doubt; inactive = no such curve, though single readings can be large; an effect the other way counts as inactive or inconclusive.

SMILES	BRCT inh red	ALOX15 inhib	DNA Pol III inh	TsaE inh	ALOX15B inhib	BRCT inh green
CCCS(=O)(=O)c1c(S(=O)(=O)CCC)c2c(C)cccn2c1C(=O)OC	.	.	.	.	-14%	.
O=C(O)[C@H]([C@H]1NCCS1)N1C(=O)c2ccccc2C1=O	-3%[15.4 µM]	3%[11.4 µM]	-4%[11.4 µM]	i	2%[11.4 µM]	-3%[15.4 µM]
N#CC1=C2SCN(c3ccccc3)CN2C(=O)CC1c1cccs1 (stereo not drawn)	-1%	4µM*	-6%	i	13µM*	0%
COC(=O)[C@@H]1C[C@@]2(O)[C@H](O)[C@H](O)[C@H](O)C[C@H]2N1Cc1ccc(N2CCN(C)CC2)cc1	-1%	.	.	.	18%	0%
CCOC(=O)c1c(OCC)[nH]c2c1cc(O)c1ccccc12	-1%	7.9µM*	-9%	i	?	-2%
CCOC(=O)c1c(C)[nH]c(C=Nc2ccccc2)c1O	-3%	5µM*	1%	i	-14%	-4%
Cc1c(C(=O)O)c(O)cc2c1C(=O)c1c(O)c([C@@H]3O[C@H](CO)[C@@H](O)[C@H](O)[C@@H]3O)c(O)c(O)c1C2=O	.	.	?	i	.	.
CCc1ccc(NC(=O)Nc2cccs2)cc1	0%	25µM*	-5%	i	-27%	-4%
CN(C)C(=O)c1cc2cc([N+](=O)[O-])ccc2s1	.	.	.	.	-1%	.
Cc1ccc(N=Nc2c(O)ccc3cc(S(=O)(=O)O)ccc23)cc1	1%[15.4 µM]	-8%[11.4 µM]	-8%[11.4 µM]	i	-6%[11.4 µM]	-2%[15.4 µM]
COC(=O)c1[nH]c2ccc(C)cc2c1NC(=O)CN1CCc2cc(OC)c(OC)cc2C1	-1%	-2%	-5%	i	13%	-1%
Cn1c(C(=O)NCCCN2CCCCCC2)cc2c(=O)n(C)c3ccccc3c21	-2%	6%	7.9µM*	i	8%	7%
NC(=S)NNc1cc(Cl)cc(Cl)c1	.	.	.	.	2.5µM*	.
COc1cc(N=c2ssnc2Cl)c(OC)cc1Cl	.	.	.	.	25µM*	.
OCCN1CCN(C(c2cccs2)c2ccc3cccnc3c2O)CC1 (stereo not drawn)	-1%	4µM*	-6%	i	-18%	-2%
CC(=O)C1=C(C)NC(SCC(=O)c2ccc(Cl)c(Cl)c2)=C(C#N)C1c1ccco1 (stereo not drawn)	4%	13µM*	-12%	i	-13%	3%
Oc1ccc(NCc2ccccc2OCc2ccccc2F)cc1	.	.	.	.	13µM*	.
COc1ccccc1CNc1ccc(N2CCCCC2)cc1	0%	16µM*	0%	i	-13%[2.29 µM]	0%
CCOc1ccc(NS(=O)(=O)c2ccc(C)c(C(=O)O)c2)cc1	1%	-1%	.	.	.	-1%
Cn1c(=O)c2c(nc(/C=C\c3cccc(Cl)c3)n2C)n(C)c1=O	-2%	-8%	-9%	i	-6%	-3%
c1ccc(CCn2nnnc2C(c2cccnc2)N2CCN(c3ccccc3)CC2)cc1 (stereo not drawn)	-3%	-1%	0%	i	5%	-2%
CC(C)c1ccc(CNc2ccc(N3CCOCC3)cc2)cc1	2%	7.9µM*	-5%	i	-13%[2.29 µM]	-7%
CCCC(=O)N(c1ccc2oc(=O)sc2c1)S(=O)(=O)c1ccccc1	0%	25µM*	-4%	i	3%[2.29 µM]	-1%
Oc1ccccc1C1Nc2cccc3cccc(c23)N1	-2%	20µM*	-15%	i	2µM*	-3%
CC1=CC(=O)C2=C(C)CC[C@@H]3[C@H](OC(=O)[C@H]3C)[C@H]12	.	.	-3%	i	.	.
SMILES	BRCT inh red	ALOX15 inhib	DNA Pol III inh	TsaE inh	ALOX15B inhib	BRCT inh green
O=C(Cn1ncn2c(cc3ccccc32)c1=O)NCc1ccco1	-2%	?	-7%	i	-11%	5%
COc1ccc2c(c1)CCc1c(-c3noc4c3CCc3cc(OC)ccc3-4)noc1-2	1%[15.4 µM]	3%[11.4 µM]	-7%[11.4 µM]	i	-6%[11.4 µM]	-2%[15.4 µM]
CCOc1ccc(S(=O)(=O)N(CC(=O)N/N=C/c2ccc(-c3ccc([N+](=O)[O-])cc3)o2)c2ccccc2)cc1	.	.	.	.	13µM*	.
CN=c1nc(-c2ccccc2)n(-c2ccccc2)s1	-2%	0.79µM*	-5%	i	1µM*	0%
CN[C@@H](CC(C)C)C(=O)N[C@@H]1C(=O)N[C@H](CC(N)=O)C(=O)N[C@H]2C(=O)N[C@H]3C(=O)N[C@H](C(=O)N[C@H](C(=O)O)c4cc(O)cc(O)c4-c4cc3ccc4O)[C@H](O)c3ccc(c(Cl)c3)Oc3cc2cc(c3O[C@@H]2O[C@@H](CO)[C@@H](O)[C@@H](O)[C@H]2O[C@H]2C[C@](C)(N)[C@H](O)[C@H](C)O2)Oc2ccc(cc2Cl)[C@@H]1O	-3%	?	-6%	i	-14%	-2%
Oc1ccc(N2CCN(C(c3cccnc3)c3nnnn3Cc3ccccc3)CC2)cc1 (stereo not drawn)	0%	13µM*	-7%	i	-1%[2.29 µM]	1%
CN(C)CCCNC(=O)c1ccc(Cc2nc3ccccc3[nH]2)cc1	1%	8%	.	.	.	-2%
CCOC(=O)c1ncc2[nH]c3cccc(OC(C)C)c3c2c1C	.	.	.	.	47%[0.0915 µM]	.
COc1ccc(OC)c(/C=N/N(C)c2ccccc2)c1	.	.	.	.	-20%	.
O=C(c1ccc(-n2c(=O)c(=O)[nH]c3ccccc32)cc1)N1CCCN(Cc2ccccc2)CC1	-2%	-2%	.	.	.	0%
O=C(O)c1cc(-c2ccco2)nc2ccc(Br)cc12	-3%	?	25µM*	i	2%	-2%
CC(C)OC(=O)c1cn(-c2ccccc2)nc1-c1ccco1	-1%	20µM*	-13%	i	?	3%
Cc1ccc2ccc(C(Nc3ccccn3)c3ccccc3)c(O)c2n1 (stereo not drawn)	.	.	.	.	55%	.
COCCNc1nc(C)nc2c1nc(-c1ccccc1)n2CCCN1CCCCC1C (stereo not drawn)	1%	3%	0%	i	6%	-1%
NCC[C@H](N)C(=O)O	-2%[15.4 µM]	-1%[11.4 µM]	-9%[11.4 µM]	i	-3%[11.4 µM]	0%[15.4 µM]
COC(=O)CSCc1nc2ccccc2[nH]c1=O	-1%	13µM*	-10%	i	.	20%
c1ccc(-c2nn3c(Cn4cnc5ccccc54)nnc3s2)cc1	-2%	?	-7%	i	6%	6%
S[C@@H]1CCCN(Cc2ccccc2)C1	0%[15.4 µM]	0%[11.4 µM]	2%[11.4 µM]	i	1%[11.4 µM]	-1%[15.4 µM]
O=c1oc2cc(N=Cc3ccc4c(c3)OCO4)ccc2c2ccccc12	-1%[15.4 µM]	15%[11.4 µM]	-14%[11.4 µM]	i	0%[11.4 µM]	-1%[15.4 µM]
Cc1ccc(Cn2c(=S)[nH]c3ccc(N4CCOCC4)cc3c2=O)o1	-7%	16µM*	?	i	-13%	-9%
